An excerpt weighted towards active compounds, which were near 7.8% of everything screened.
Vaccinia Venus = inhibitors of vaccinia virus (Venus reporter) | Vaccinia virus Venus reporter expression, fluorescence | Potency, µM (highest dose often 36.5 µM), inactives show top-dose activity change, negative = inhibition, most hits filed as inhibitors | hit rate 0.46% among 330,000; calls by dose curve; tested in A549 cells; further: potency means the concentration at half of the fitted maximal effect; nearly all actives have a fitted effect of over 30% in size
HCV inh = inhibitors of hepatitis C virus infection | Huh7.5.1 HCVcc-Cre infection, luciferase reporter, 44 h | Potency, µM (top dose mostly 41.8 µM), without a hit: top-dose activity change, negative = inhibition, hits mostly inhibitors | hit rate 3.4% among 340,000 | AID 651820; active means well fitted inhibition curve with a large enough effect; inconclusive means small, poorly fitted or top-dose-only effect, or another doubt; inactive means no such curve, though single readings can be large or run the other way; further: potency means the concentration at half of the fitted maximal effect
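1,000 cells/well; 4 h culture; + compound; + HCVcc-Cre (~0.5 moi); 44 h; luciferase substrate, RT 15 min; read 15 sec.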
HCMV inh = blocks human cytomegalovirus replication; HFF cells, HCMV-luciferase reporter, 72 h; hits give low values; activity change, negative = inhibition, % at 57.5 µM; hit rate 4.5% among 410,000; AID 1259415; in the data active means activity change below about -60%; inconclusive means no clear call, values can overlap the other calls; inactive means above about -39%
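After 16 h attachment at 37C, HFF cells received test compound and HCMV-luciferase (1 PFU/cell); reporter luminescence read 72 h later, data normalized against buffer-only and known inhibitor Salinomycin.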
Lassa entry inh = blocks Lassa virus binding to or entry into cells | Lassa virus pseudotype entry inhibition, cell reporter | hit rate 1.2% among 300,000 | Potency, µM (series often up to 37.9 µM), without a hit: at the top dose activity change, negative = inhibition, actives largely listed as inhibitors | AID 540256; calls by dose curve; tested in HEK293 cells; further: potency means the concentration at half of the fitted maximal effect; nearly all actives have a fitted effect of over 50% in size
Marburg entry inh = Marburg virus entry inhibition; Marburg virus pseudotyped entry inhibition, cell reporter; Potency, µM (titrated, usually from 37.8 µM), inactives show top-dose activity change, negative = inhibition, hits mostly inhibitors; hit rate 1.8% among 300,000; AID 540276; calls by dose curve; tested in HEK293 cells; further: potency means the concentration at half of the fitted maximal effect
VACV mCherry inh = inhibitors of vaccinia virus infection (mCherry reporter signal) | hit rate 0.63% among 310,000 | Vaccinia virus mCherry reporter infection, fluorescence | Potency, µM (titrated, usually from 36.5 µM), for the others: at the top dose activity change, negative = inhibition, most hits filed as inhibitors | AID 720579; calls by dose curve; tested in A549 cells; further: potency means the concentration at half of the fitted maximal effect; nearly all actives have a fitted effect of over 35% in size
Numbers without * were called inactive; i = inactive; ? = inconclusive; nt = no result shown; + = active, no number; [ ] = remark or other dose. On the % scale 0 is the no-effect control and ±100 the full control effect.

SMILES	Vaccinia Venus	HCV inh	HCMV inh	Lassa entry inh	Marburg entry inh	VACV mCherry inh
COc1ccc(OC)c(-c2csc(NC(=O)Cc3ccc(OC)c(OC)c3)n2)c1	0%	?	-18	?	4%[46.1 µM]	7%
Nc1ccc[n+](CC(=O)c2ccc(F)cc2)c1	310%	nt	nt	nt	nt	34%
S=c1[nH]nc(COc2ccccc2)n1/N=C/C=C/c1ccccc1	-2%	14%	-20	?	33%	-13%
COc1ccc(CCNC(=O)CC(c2ccccc2)c2cc(C)ccc2O)cc1OC (stereo not drawn)	nt	10µM*	nt	nt	nt	nt
CCCCCCN1C[C@H](n2cc(C3CC3)nn2)[C@@H](O)C[C@@H]1c1ccccc1	11µM*	nt	-38	nt	nt	?
CSc1ccc(CNC(=O)CCn2c(=O)c3cccn3c3ccc(F)cc32)cc1	-2%	nt	?	9%[46.1 µM]	nt	2%
C[C@]12CCC3C(CCC4=CC(O)CC[C@@]43/C=N/O)C1(O)CCC2C1=CC(=O)OC1 (stereo partly drawn)	0.32µM*	2.2µM*	-96*	?	?	?
CCOC(=O)C1CCN(C(=O)CSc2n[nH]c(-c3ccccc3Cl)n2)CC1	-5%	nt	12	-19%[46.1 µM]	nt	-12%
COc1ccc(-c2noc(CCC(=O)Nc3cccc(C)c3)n2)cc1	-11%	?	0	-29%	16%	-17%
O=C(Oc1nsnc1N1CCOCC1)N1CCCC1	nt	1%	20	1%	6%	nt
CCCN1CCC(=O)N(CCC#N)CC1	-14%	nt	nt	nt	nt	i
COc1ccc(CCN(C)Cc2c(O)ccc3cc(Br)ccc23)cc1OC	-7%	-20%	-77*	4%[46.1 µM]	?	-16%
CCN(CC)c1cc2c(c3c1ccn3C)C1CCC2C1 (stereo not drawn)	1%	nt	-38	nt	nt	0%
Fc1ccccc1N1CCN(c2ncnc3c2nc2n3CCCC2)CC1	-29%	nt	-63*	-2%[46.1 µM]	nt	-13%
Cc1ccc(-c2nn(-c3ccccc3)cc2CO)cc1	-23%	-2%	-8	?	13%	?
CCOc1ccccc1CNC(=O)CCn1ccc2cc(S(=O)(=O)N3CCC(C)CC3)ccc21	-23%	nt	-20	0%[46.1 µM]	nt	-23%
O=C1OCC(c2ccccc2)=C1c1ccccc1	-8%	1%	-28	-30%	18%[46.1 µM]	-14%
Cc1cccc(-n2ncc3c(N4CCCCCC4)ncnc32)c1	-1%	nt	-61*	-5%[46.1 µM]	nt	-13%
CCN(CC)C(=O)C1CCCN(c2ncnc3c2cnn3-c2ccc(Cl)cc2)C1 (stereo not drawn)	?	?	-68*	nt	nt	i
COc1cc(CCCN2C(=S)NC[C@@H]2c2ccccc2)cc(OC)c1OC	-16%	?	-99*	nt	nt	i
O=C(CCCn1c(=S)[nH]c2ccsc2c1=O)Nc1ccc2c(c1)OCCO2	1%	-24%	-75*	nt	12%[46.1 µM]	-21%
CCCN1CCN(C(=O)C2CCN(c3nnc(C)c4c(C)n(-c5ccc(C)cc5)nc34)CC2)CC1	nt	2.2µM*	?	nt	nt	nt
Oc1ccccc1C1CCCCC1c1ccccc1 (stereo not drawn)	?	-9%	-68*	-22%	-30%	?
CCc1ccc(C(=O)CN2C(=O)NC3(CCCCCC3)C2=O)cc1	-7%	11µM*	9	0%	?	-29%
Cc1cc(Cl)ccc1NC(=O)CSc1nnc(Cc2cccs2)n1Cc1ccco1	nt	?	-6	1%	?	nt
SMILES	Vaccinia Venus	HCV inh	HCMV inh	Lassa entry inh	Marburg entry inh	VACV mCherry inh
c1cncc(-c2nn3c(Cn4nnc5ccccc54)nnc3s2)c1	nt	21%	36	0%	3.3µM*	nt
Cc1cccc(-c2nc(SCC(=O)N3CCc4ccccc43)c3c(=O)n(C)c(=O)n(C)c3n2)c1	-6%	nt	23	5%[46.1 µM]	nt	9%
COc1ccc(S(=O)(=O)Nc2ccc3c(c2)OCCO3)cc1Cl	-26%	11µM*	-16	-6%	-16%	?
c1cncc(CNc2cc(-c3ccc4c(c3)OCO4)ncn2)c1	15%	nt	nt	nt	nt	i
COc1ccccc1N1CCN(S(=O)(=O)c2c(C)sc3ncn(CC(=O)Nc4ccc(C)cc4Br)c(=O)c23)CC1	-11%	nt	-17	10%[46.1 µM]	-10%[46.1 µM]	-9%
Cc1nn(-c2ccccc2)c(C)c1/C=N/NC(=O)c1cc(-c2ccccc2)n[nH]1	-26%	?	-95*	?	?	-10%
COc1cc(-c2cc3n(C)c(C)c(CCC(=O)NC4CCCCC4)c(=O)n3n2)cc(OC)c1OC	-6%	nt	152	16%[46.1 µM]	nt	-10%
CCOC(=O)c1c(NC(=O)CSc2nnc(-c3c[nH]c4ccccc34)n2CCOC)sc2c1CCCCC2	?	6.3µM*	-67*	23µM*	?	?
CC1(C)N=C(N)N=C(N)N1c1cccc(C#N)c1	4.5µM*	?	-77*	2.5µM*	?	2µM*
Cc1cc([N+](=O)[O-])ccc1NC(=O)Nc1ccccc1F	-12%	?	-61*	20%[46.1 µM]	0%[46.1 µM]	-17%
CCOc1ccc2cc(C#N)c(SCC(=O)OCc3ccccc3)nc2c1	-20%	nt	nt	nt	nt	i
Cc1ccccc1C(=O)Nc1ccc(C(=O)OCc2cc(=O)n3nc(C(C)C)sc3n2)cc1	-21%	nt	-15	?	nt	-20%
Cc1cc(NC(=O)c2c(F)cccc2F)n(-c2nc3ccccc3[nH]2)n1	nt	35µM*	-89*	?	?	nt
O=C(CSc1nnc(Cn2nnc3ccccc32)o1)Nc1cccc(Cl)c1	-10%	17%	36	-5%	29%	-14%
CN(C)S(=O)(=O)c1cccc(NC(=O)c2ccc(S(=O)(=O)N3CCCCC3)cc2)c1	-27%	?	-22	-3%	?	?
CCOc1ccccc1NC(=O)NCc1ccc2c(c1)CCN2C(=O)c1ccccc1	?	nt	-82*	?	nt	?
COc1cc(Cl)ccc1NC(=S)N(CCCN1CCOCC1)Cc1cn(C)c2ccccc12	-17%	?	-92*	?	?	?
CN(C)c1cc(Nc2ccc(O)cc2)c([N+](=O)[O-])c2nonc12	6%	7%	?	nt	nt	-7%
COC(=O)CNC(=O)c1cnn(-c2ncc3c(n2)-c2ccccc2CCC3)c1C1CC1	3%	nt	nt	nt	nt	-14%

Screening data deposited in PubChem by National Center for Advancing Translational Sciences (NCATS).
